Laboratory results: the supplement of paper PMC10338343
± gives the standard deviation. Whole data set: some 6,600 sequences, median “pre-steady-state target cleavage rate” near 0.07, cut for the highest 2% near 0.72. For the sample, the highest values were picked, then their nearest neighbours and some sequences at random.

Each sequence was assayed on MIWI (PIWIL1) piRISC loaded with Kctd7 piRNA (30 nt) (assay: pre-steady-state target cleavage rate (min^-1); MIWI and MILI are mouse PIWI proteins and EfPiwi is from a freshwater sponge; tags in brackets are library labels; higher = faster piRNA-guided slicing of the target). Details: guide: Kctd7 piRNA 5'p-UGUUAAUCUCUCAGAGAAGGUGACAGUGAU; auxiliary factor: 500 nM mouse GTSF1.
Procedure: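 Cleave-'n-Seq: a library of target RNAs (target site embedded in constant flanks, ACAGCATTCCGCGTTAGTGATATCCG... 5' flank; DNA-blocked outside the site) at 0.1 nM was incubated with 1 nM active mouse MILI or MIWI piRISC (synthetic 5'-monophosphorylated piRNA guide) with or without 500 nM mouse GTSF1 at 33 °C for 1 min to 16 h. Uncleaved targets were sequenced and normalised to non-target controls, and the pooled three trials were fitted to a burst-and-steady-state model to give the pre-steady-state cleavage rate (min^-1; k3 is constrained to at most 1e-4). Sequence is the target site only; target names encode pairing extent (gX:gY) and contiguous / 1-mismatch / 2-mismatch / bulge geometry. Fits with R² ≤ 0 are excluded.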

| Sequence | pre-steady-state target cleavage rate |
| --- | --- |
| UAGUGAGUCACCUUCUGUCAGAGAUUAACA | 0.00937 ± 0.0041 |
| AUCACUCAGACCUUCUCUGAGAGAUUAACA | 0.433 ± 0.024 |
| UAGACUGUCACCUUGUCUGAGAGAUUAUCA | 0.643 ± 0.1 |
| UACAGCUGUCACCUUCUCUGAGAGAUUAACA | 0.749 ± 0.036 |
| UUCACUGUCACCUUGUCUGAGAGUUUAACA | 0.422 ± 0.077 |
| UUGUGUGUCACCUUCUCUGAGAGAUUAACA | 0.571 ± 0.025 |
| UUCACUGUGACCUUCUCUGAGAGAUAAACA | 0.214 ± 0.023 |
| UAGACUGUGACCUUCUCUGAGAGAUUAUCA | 0.246 ± 0.033 |
| UUCACUCUCACCAUCUCUGAGAGAUUAACA | 0.465 ± 0.024 |
| AACACUGUCUCCUUCUCUGAGAGAUUAACA | 0.738 ± 0.039 |
| UUCACUCACACCUUCUCUGAGAGAUUAAGA | 0.0618 ± 0.011 |
| UACACUGUCACCUUCACUGAGAGUUUAACA | 0.356 ± 0.081 |
| AUGACUGUCUCCUUCUCUGAGAGAUUAACA | 0.623 ± 0.037 |
| AUCACUCUCACCUUCUCUGAGAGAUUAUGA | 0.049 ± 0.018 |
| UAGUCUGUCACUUUCUCUGAGAGAUUAACA | 0.642 ± 0.023 |
| UAGUGACAGCCCUUCUCUGAGAGAUUAACA | 0.184 ± 0.019 |
| UUCAGCUGUCACCUUCUCUGAGAGAUUAACA | 0.681 ± 0.037 |
| UUCACUGUCACAUUCUCUGAGAGAUUAACA | 0.682 ± 0.031 |
| UUGCACUGUCACCUUCUCUGAGAGAUUAACA | 0.781 ± 0.045 |
| UAGUGAGUCACCUUCUCUGAGAGAUUAUGA | 0.088 ± 0.019 |
| AUCACUGAGACCUUCUCUGAGAGAUUAAGA | 0.17 ± 0.033 |
| AUCACUGUCACCUUGUCUGAGAGAUUUUGA | 1.4 ± 0.36 |
| UUCACUGUGCACCUUCUCUGAGAGAUUAACA | 0.606 ± 0.05 |
| UAGUGACUGCACCUUCUCUGAGAGAUUAACA | 0.77 ± 0.05 |
| UAGACUGUCACCUUCUGUGAGAGAUAUUGA | 0.0117 ± 0.004 |

| Sequence | pre-steady-state target cleavage rate |
| --- | --- |
| UAGUGAGACACCUACUCUGAGAGAUUAACA | 0.399 ± 0.03 |
| UAGACUGUCACCAUCUCUGAGAGAUUAACA | 0.741 ± 0.052 |
| UAGUCUGUCACCUUUUCUGAGAGAUUAACA | 0.542 ± 0.029 |
| AUCACUGUCACCUUUCUGAGAGAUUAACA | 0.532 ± 0.025 |
| UUCACUGUCACGCUUCUCUGAGAGAUUAACA | 0.51 ± 0.02 |
| UACACUGUCACCUUUCUCUGAGAGAUUAACA | 0.575 ± 0.029 |
| AUCACUGUCGCCUUCUCUGAGAGAUUAACA | 0.819 ± 0.053 |
| UACACUGUCACUUUCUCUGAGAGAUUAACA | 0.725 ± 0.025 |
| UAGACUGUCGACCUUCUCUGAGAGAUUAACA | 0.121 ± 0.013 |
| UAGUGAGUCACCUUCUCUGAGUCUUUAAGA | 0.00546 ± 0.0039 |
| UUCACUGUCACCUUGUCUGAGUGAUUAACA | 0.0394 ± 0.0054 |
| UAGACUGUCACCAUCUCUGUGAGAUUAACA | 0.155 ± 0.013 |
| UACACUGUCACCUCUCUGAGAGAUUAACA | 0.5 ± 0.035 |
| AUCACUGUCACUCUUCUCUGAGAGAUUAACA | 0.53 ± 0.035 |
| UACACUGUCACCUUCUCAGAGAGAAUAACA | 0.076 ± 0.021 |
| UUCACUGUCACUUUCUCUGAGAGAUUAACA | 0.691 ± 0.026 |
| UAGUCUGUCAACUUCUCUGAGAGAUUAACA | 0.593 ± 0.024 |
| UAGUGACUCACCUUCUCAGAGAGAUAAACA | 0.027 ± 0.0057 |
| UACACUGACACCUUCUCUGAGAGAUUUUGA | 0.0697 ± 0.019 |
| UAGACUCACACCUUCUCUGAGAGAUAUUGA | 0.0233 ± 0.0066 |
| UAGUCGGUCACCUUCUCUGAGAGAUUAACA | 0.73 ± 0.037 |
| UAGUGACAGUCCUUCUCUGAGAGAUUAAACA | 0.0368 ± 0.0052 |
| UUCACUGUCACCUUCUCUGAGAGUUUAUCA | 0.27 ± 0.061 |
| UAGACUGCACCUUCUCUGAGAGAUUAACA | 0.698 ± 0.046 |
| UAGUCUGGUCACCUUCUCUGAGAGAUUAACA | 0.749 ± 0.046 |

| Sequence | pre-steady-state target cleavage rate |
| --- | --- |
| UAGACUGUCACCUUCUCUGAGAGAUAAUGA | 0.00696 ± 0.0033 |
| ACCACUGUCACCUUCUCUGAGAGAUUAACA | 0.715 ± 0.039 |
| UAGUGACACACCUUCUCAGAGAGAUUAAGA | 0.0233 ± 0.0077 |
| UUCACUGUCACCUUCUCUGACGAGAUUAACA | 0.0334 ± 0.0098 |
| UACAUCUGUCACCUUCUCUGAGAGAUUAACA | 0.66 ± 0.027 |
| UAGUGACAGUGGAUCUCUGAGAAAUUAACA | < 0.0001 |
| AUCAACUGUCACCUUCUCUGAGAGAUUAACA | 0.737 ± 0.049 |
| AUCAGUGUCACCUUGUCUGAGAGAUUAACA | 0.209 ± 0.029 |
| UAGUCUGUCACCUCUCUGAGAGAUUAACA | 0.447 ± 0.048 |
| UAGUGACACACCAUCUCUGAGAGAAUAACA | 0.0218 ± 0.0057 |
| UUCACUGUCACCUUCUCUGAGAGAAUUAACA | 0.641 ± 0.098 |
| UUCGACUGUCACCUUCUCUGAGAGAUUAACA | 0.859 ± 0.06 |
| UAGACAGUCACCAUCUCUGAGAGAUUAACA | 0.68 ± 0.042 |
| UUCACUGUCAGCUUCUCUGAGAGAUUAUCA | 0.24 ± 0.027 |
| UAGACUGUCACGUUCUCUGAGUGAUUAACA | 0.00628 ± 0.0015 |
| UAGACUGUCACCUUUUCUGAGAGAUUAACA | 0.732 ± 0.034 |
| UAGUGUCACACCUUCUCUGAGAGAUAUUGA | 0.00616 ± 0.0033 |
| UAGUGACAGACCUUCUCUGUGAGUUUAACA | 0.0139 ± 0.0037 |
| UAGACUGUUACCUUCUCUGAGAGAUUAACA | 0.745 ± 0.039 |
| AUGCACUGUCACCUUCUCUGAGAGAUUAACA | 0.775 ± 0.056 |
| UACACUGUCACCUUCUCUGAGAGAUUACCA | 0.152 ± 0.024 |
| UACACUGUCACCUCCUCUGAGAGAUUAACA | 0.731 ± 0.026 |
| UACAGUGUCACCUUCUCUGAGUGAUUAACA | 0.0377 ± 0.0077 |
